# Reference: PMC7862700, “An all-to-all approach to the identification of sequence-specific readers for epigenetic DNA modifications on cytosine”
# Key:
# Experiment in all cases: DAPPL (digital affinity profiling via proximity ligation, sequencing); 10 mM Tris-HCl pH 7.5, 50 mM NaCl, 1 mM DTT, 4% glycerol, room temperature, 30 min; GST-TFs on glutathione beads, 16-mer random dsDNA library, 0.1% formaldehyde crosslink after washing; high values mean tight binding
# FEV = target: T1, FEV (Homo sapiens, UniProt Q99581 1-238); settings: protein: recombinant; tags: N-terminal GST; dsDNA, one strand shown
# T1 sequence: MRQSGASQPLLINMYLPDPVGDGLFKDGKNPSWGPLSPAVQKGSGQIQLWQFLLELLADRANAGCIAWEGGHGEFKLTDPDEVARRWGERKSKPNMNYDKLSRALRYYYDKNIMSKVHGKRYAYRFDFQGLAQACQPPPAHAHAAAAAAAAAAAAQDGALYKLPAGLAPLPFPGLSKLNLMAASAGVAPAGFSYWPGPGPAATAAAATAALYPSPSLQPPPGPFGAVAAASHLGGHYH
# Summary of the method: (§1)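 Beads coated with glutathione captured GST-fused human transcription factors that had been expressed in yeast, and the factors were then given DNA barcodes and pooled with a tag-only sample. The pools were incubated with 200 nmole of a random double-stranded 16-mer DNA library in Tris/NaCl/DTT/glycerol buffer for 30 min at room temperature, washed, crosslinked with 0.1% formaldehyde and proximity-ligated with BsaI/T4 ligase at 37 °C for 1 h. PCR amplification and Illumina NextSeq500 sequencing came last. Binding signal is each hexamer's read frequency for a factor divided by its frequency for the tag-only sample.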
# ETV5 = ETV5 (Homo sapiens, UniProt P41161 1-510); settings: protein: recombinant; tags: N-terminal GST; dsDNA, one strand shown
# Chain of ETV5 (P41161 whole entry): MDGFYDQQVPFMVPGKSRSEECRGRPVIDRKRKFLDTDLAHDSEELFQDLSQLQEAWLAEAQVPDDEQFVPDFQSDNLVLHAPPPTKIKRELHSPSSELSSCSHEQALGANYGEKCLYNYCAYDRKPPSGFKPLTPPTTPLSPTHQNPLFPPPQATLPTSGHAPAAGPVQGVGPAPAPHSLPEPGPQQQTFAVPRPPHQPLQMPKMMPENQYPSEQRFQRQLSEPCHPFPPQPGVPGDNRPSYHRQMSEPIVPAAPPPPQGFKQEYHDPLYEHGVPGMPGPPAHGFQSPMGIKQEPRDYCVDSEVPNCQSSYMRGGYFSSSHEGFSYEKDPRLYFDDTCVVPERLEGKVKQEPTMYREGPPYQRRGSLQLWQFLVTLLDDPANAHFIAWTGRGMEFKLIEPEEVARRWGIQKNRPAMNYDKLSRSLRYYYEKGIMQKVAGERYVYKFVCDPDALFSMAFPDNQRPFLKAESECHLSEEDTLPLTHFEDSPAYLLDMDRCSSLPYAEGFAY
# Summary of the method: as §1
# HSF1 = HSF1 (Homo sapiens, UniProt Q00613 1-529); settings: protein: recombinant; tags: N-terminal GST; chain copies: 3; dsDNA, one strand shown
# Chain of HSF1 (Q00613 whole entry): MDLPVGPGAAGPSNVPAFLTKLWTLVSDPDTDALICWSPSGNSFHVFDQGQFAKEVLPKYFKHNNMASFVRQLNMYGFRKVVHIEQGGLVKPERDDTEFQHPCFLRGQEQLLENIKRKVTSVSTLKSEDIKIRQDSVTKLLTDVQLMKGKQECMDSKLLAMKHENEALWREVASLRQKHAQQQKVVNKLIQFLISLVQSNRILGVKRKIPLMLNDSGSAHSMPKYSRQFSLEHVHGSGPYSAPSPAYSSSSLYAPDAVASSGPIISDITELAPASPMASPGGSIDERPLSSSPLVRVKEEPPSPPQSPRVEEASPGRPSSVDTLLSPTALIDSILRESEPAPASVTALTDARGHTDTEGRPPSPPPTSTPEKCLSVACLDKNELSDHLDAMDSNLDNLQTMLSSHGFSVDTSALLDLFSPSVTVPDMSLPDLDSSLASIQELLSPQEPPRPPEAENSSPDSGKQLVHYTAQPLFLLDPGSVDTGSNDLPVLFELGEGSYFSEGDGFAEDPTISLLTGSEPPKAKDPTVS
# Summary of the method: as §1
# SPIC = target: T2, SPIC (Homo sapiens, UniProt Q8N5J4 1-248); settings: protein: recombinant; tags: N-terminal GST; dsDNA, one strand shown
# T2 sequence: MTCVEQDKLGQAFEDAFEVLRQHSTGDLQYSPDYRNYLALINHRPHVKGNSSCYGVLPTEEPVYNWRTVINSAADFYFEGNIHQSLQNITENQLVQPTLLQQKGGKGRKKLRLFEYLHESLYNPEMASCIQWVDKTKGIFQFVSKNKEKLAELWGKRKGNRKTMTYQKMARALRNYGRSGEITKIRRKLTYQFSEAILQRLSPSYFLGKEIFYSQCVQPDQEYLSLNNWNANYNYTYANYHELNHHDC
# Summary of the method: as §1
# ELF4 = ELF4 (Homo sapiens, UniProt Q99607 1-663); settings: protein: recombinant; tags: N-terminal GST; dsDNA, one strand shown
# Chain of ELF4 (Q99607 whole entry): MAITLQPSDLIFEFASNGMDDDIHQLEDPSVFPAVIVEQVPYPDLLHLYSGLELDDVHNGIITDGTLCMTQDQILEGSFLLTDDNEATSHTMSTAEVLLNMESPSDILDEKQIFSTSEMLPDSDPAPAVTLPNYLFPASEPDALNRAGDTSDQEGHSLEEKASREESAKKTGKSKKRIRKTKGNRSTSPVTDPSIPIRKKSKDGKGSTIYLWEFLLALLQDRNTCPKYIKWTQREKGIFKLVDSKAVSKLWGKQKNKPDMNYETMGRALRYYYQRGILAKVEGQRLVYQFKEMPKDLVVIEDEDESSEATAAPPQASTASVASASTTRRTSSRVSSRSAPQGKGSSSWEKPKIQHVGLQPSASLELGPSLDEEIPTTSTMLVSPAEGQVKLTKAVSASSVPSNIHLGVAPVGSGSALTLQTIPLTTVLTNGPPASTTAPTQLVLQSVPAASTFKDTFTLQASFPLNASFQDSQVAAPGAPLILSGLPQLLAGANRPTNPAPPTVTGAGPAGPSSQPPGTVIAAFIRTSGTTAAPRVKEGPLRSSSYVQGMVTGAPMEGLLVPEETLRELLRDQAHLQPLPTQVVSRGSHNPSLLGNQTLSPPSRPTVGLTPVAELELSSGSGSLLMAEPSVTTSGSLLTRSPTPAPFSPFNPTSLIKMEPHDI
# Summary of the method: as §1
# ELK4 = target: T3, ELK4 (Homo sapiens, UniProt P28324-2 1-405); settings: protein: recombinant; tags: N-terminal GST; dsDNA, one strand shown
# T3 sequence: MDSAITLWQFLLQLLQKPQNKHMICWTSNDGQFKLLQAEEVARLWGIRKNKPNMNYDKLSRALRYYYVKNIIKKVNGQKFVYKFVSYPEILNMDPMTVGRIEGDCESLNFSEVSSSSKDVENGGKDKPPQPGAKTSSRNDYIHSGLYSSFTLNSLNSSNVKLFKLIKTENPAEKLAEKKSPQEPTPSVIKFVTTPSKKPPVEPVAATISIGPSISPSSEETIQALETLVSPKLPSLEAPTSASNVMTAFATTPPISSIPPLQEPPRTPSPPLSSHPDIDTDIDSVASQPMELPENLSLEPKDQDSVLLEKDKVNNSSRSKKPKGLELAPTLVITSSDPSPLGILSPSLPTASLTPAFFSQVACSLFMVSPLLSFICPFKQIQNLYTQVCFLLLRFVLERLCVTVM
# Summary of the method: as §1
# ETV2 = target: T4, ETV2 (Homo sapiens, UniProt O00321 1-342); settings: protein: recombinant; tags: N-terminal GST; dsDNA, one strand shown
# T4 sequence: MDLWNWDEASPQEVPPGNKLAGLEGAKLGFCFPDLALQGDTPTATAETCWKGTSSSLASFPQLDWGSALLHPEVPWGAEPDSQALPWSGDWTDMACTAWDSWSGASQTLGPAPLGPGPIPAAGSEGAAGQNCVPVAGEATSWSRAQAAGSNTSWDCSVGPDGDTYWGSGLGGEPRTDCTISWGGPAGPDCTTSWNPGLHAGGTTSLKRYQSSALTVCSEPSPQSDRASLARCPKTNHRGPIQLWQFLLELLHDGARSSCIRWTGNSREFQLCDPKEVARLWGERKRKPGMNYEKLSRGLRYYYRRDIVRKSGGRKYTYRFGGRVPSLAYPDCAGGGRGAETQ
# Summary of the method: as §1
# ELF3 = target: T5, ELF3 (Homo sapiens, UniProt P78545 1-371); settings: protein: recombinant; tags: N-terminal GST; dsDNA, one strand shown
# T5 sequence: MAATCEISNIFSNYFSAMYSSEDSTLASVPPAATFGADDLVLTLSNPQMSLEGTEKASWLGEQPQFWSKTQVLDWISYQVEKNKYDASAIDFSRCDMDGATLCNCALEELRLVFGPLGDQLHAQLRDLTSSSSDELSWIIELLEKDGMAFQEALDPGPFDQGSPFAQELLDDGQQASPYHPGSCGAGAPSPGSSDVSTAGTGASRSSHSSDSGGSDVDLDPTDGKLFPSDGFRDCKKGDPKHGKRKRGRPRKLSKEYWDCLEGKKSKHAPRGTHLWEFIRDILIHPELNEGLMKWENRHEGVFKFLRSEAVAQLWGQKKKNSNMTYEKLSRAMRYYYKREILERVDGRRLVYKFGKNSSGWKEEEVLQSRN
# Summary of the method: as §1
# CRX = CRX (Homo sapiens, UniProt O43186 1-299); settings: protein: recombinant; tags: N-terminal GST; dsDNA, one strand shown
# Chain of CRX (O43186 whole entry): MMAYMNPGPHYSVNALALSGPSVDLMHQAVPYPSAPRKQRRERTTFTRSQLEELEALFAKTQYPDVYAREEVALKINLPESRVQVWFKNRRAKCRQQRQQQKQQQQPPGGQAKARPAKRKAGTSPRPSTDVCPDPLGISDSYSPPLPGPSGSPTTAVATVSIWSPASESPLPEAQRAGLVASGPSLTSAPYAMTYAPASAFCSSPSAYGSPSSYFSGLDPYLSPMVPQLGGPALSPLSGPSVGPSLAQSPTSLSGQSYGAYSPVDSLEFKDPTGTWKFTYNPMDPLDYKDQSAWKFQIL
# Summary of the method: as §1
# ETV1 = ETV1 (Homo sapiens, UniProt P50549 1-477); settings: protein: recombinant; tags: N-terminal GST; dsDNA, one strand shown
# Chain of ETV1 (P50549 whole entry): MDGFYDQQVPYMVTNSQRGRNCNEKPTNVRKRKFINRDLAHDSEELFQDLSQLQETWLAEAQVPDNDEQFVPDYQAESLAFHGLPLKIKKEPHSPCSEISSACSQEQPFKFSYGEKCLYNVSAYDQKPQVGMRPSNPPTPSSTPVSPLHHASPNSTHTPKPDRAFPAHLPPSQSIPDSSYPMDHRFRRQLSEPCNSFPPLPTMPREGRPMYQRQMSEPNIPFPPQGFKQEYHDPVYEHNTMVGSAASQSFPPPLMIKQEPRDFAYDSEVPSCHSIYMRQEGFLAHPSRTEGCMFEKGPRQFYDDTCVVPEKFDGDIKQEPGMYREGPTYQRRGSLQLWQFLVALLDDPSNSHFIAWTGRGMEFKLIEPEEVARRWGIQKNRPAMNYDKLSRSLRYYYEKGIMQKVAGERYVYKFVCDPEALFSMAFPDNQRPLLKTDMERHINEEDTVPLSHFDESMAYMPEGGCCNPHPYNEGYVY
# Summary of the method: as §1
# ERF = target: T6, ERF (Homo sapiens, UniProt P50548 1-548); settings: protein: recombinant; tags: N-terminal GST; dsDNA, one strand shown
# T6 sequence: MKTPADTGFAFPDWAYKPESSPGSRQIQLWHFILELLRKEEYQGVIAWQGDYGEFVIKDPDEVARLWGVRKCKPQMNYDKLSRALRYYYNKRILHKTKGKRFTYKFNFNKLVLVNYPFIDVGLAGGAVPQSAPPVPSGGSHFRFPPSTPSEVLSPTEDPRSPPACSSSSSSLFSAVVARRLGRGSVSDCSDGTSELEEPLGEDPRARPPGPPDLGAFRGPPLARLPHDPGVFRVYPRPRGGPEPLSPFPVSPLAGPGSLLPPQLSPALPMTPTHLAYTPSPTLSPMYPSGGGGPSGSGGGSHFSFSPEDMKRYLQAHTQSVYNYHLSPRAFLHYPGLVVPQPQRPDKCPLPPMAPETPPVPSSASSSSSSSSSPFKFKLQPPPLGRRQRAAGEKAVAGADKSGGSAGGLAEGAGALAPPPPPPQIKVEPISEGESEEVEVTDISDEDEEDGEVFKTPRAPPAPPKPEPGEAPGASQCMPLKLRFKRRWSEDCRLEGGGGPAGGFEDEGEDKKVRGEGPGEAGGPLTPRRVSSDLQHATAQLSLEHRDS
# Summary of the method: as §1
# ETV3L = target: T7, ETV3L (Homo sapiens, UniProt Q6ZN32 1-361); settings: protein: recombinant; tags: N-terminal GST; dsDNA, one strand shown
# T7 sequence: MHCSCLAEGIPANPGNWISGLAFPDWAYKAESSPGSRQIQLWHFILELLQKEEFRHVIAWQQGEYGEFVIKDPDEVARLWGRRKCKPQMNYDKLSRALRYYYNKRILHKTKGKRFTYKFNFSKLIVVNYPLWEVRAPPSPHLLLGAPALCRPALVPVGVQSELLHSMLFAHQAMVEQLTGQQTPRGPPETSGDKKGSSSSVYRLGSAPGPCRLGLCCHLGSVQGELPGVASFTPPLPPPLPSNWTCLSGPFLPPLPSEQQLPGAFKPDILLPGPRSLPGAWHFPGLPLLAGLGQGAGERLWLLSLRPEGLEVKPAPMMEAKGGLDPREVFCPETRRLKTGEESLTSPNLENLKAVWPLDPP
# Summary of the method: as §1
# ETS2 = target: T8, ETS2 (Homo sapiens, UniProt P15036 1-469); settings: protein: recombinant; tags: N-terminal GST; dsDNA, one strand shown
# T8 sequence: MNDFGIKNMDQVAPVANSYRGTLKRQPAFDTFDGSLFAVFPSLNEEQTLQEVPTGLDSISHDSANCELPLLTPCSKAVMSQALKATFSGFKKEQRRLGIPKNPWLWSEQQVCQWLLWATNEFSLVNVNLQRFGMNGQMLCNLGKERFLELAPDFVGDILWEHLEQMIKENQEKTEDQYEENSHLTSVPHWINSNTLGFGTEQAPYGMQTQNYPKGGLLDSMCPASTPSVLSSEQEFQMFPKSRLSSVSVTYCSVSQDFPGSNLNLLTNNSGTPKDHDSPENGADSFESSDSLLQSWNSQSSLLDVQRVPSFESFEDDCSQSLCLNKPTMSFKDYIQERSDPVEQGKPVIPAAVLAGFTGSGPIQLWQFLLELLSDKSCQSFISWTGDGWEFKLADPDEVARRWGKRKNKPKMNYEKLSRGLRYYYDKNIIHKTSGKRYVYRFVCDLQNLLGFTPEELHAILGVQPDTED
# Summary of the method: as §1
# SPDEF = target: T9, SPDEF (Homo sapiens, UniProt O95238 1-335); settings: protein: recombinant; tags: N-terminal GST; dsDNA, one strand shown
# T9 sequence: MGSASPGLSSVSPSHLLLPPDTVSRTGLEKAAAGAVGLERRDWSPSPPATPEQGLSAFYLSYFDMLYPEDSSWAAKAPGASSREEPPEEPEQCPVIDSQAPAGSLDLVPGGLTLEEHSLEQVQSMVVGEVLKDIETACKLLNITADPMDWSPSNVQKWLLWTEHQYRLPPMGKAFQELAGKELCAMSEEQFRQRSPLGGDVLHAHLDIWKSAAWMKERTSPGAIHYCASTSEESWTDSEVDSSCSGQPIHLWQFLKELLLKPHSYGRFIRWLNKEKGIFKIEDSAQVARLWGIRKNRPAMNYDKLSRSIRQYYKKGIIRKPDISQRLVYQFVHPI
# Summary of the method: as §1
# ETV7 = target: T10, ETV7 (Homo sapiens, UniProt Q9Y603 1-341); settings: protein: recombinant; tags: N-terminal GST; dsDNA, one strand shown
# T10 sequence: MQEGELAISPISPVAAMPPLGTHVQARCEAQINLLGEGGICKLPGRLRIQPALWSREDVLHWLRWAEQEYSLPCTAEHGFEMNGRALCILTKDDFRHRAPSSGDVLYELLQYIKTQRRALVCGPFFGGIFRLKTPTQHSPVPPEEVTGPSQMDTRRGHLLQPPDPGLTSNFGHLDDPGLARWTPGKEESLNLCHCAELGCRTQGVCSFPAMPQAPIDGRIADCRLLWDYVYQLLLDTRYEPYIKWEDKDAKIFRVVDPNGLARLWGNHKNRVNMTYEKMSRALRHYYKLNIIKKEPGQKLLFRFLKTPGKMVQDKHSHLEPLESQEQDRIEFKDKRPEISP
# Summary of the method: as §1
# ELF5 = target: T11, ELF5 (Homo sapiens, UniProt Q9UKW6-2 1-255); settings: protein: recombinant; tags: N-terminal GST; dsDNA, one strand shown
# T11 sequence: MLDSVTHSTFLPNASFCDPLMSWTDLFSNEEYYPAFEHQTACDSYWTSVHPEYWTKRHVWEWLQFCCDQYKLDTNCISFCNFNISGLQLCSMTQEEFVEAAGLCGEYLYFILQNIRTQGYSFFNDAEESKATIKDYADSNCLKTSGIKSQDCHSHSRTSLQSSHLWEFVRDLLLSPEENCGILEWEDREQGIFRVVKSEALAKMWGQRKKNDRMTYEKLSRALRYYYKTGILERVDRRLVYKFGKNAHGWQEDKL
# Summary of the method: as §1
# ETV3 = target: T12, ETV3 (Homo sapiens, UniProt P41162-2 1-143); settings: protein: recombinant; tags: N-terminal GST; dsDNA, one strand shown
# T12 sequence: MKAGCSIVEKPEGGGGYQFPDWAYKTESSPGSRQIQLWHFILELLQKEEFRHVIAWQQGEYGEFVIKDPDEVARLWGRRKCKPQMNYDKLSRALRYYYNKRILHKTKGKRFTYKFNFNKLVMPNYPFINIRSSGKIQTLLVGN
# Summary of the method: as §1
# ETV6 = ETV6 (Homo sapiens, UniProt P41212 1-452); settings: protein: recombinant; tags: N-terminal GST; dsDNA, one strand shown
# Chain of ETV6 (P41212 whole entry): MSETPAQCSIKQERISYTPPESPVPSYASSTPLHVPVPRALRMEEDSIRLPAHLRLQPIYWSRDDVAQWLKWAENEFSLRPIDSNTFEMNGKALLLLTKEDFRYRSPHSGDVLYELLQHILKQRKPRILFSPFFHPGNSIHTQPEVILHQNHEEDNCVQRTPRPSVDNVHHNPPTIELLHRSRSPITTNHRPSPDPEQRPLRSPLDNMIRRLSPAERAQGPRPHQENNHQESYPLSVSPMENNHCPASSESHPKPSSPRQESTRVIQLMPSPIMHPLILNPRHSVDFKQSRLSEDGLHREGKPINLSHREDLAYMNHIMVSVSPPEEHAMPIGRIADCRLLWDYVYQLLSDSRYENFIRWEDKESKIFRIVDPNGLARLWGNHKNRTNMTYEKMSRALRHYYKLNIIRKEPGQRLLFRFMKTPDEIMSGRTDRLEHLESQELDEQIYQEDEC
# Summary of the method: as §1
sequence,measurement,setting,value
TCTCCG,binding signal,FEV,"1.69 fold enrichment (6-mer frequency, TF over GST control)"
same,binding signal,ETV5,"1.61 fold enrichment (6-mer frequency, TF over GST control)"
same,binding signal,HSF1,"1.43 fold enrichment (6-mer frequency, TF over GST control)"
same,binding signal,SPIC,"1.55 fold enrichment (6-mer frequency, TF over GST control)"
same,binding signal,ELF4,"1.59 fold enrichment (6-mer frequency, TF over GST control)"
same,binding signal,ELK4,"1.68 fold enrichment (6-mer frequency, TF over GST control)"
same,binding signal,ETV2,"1.47 fold enrichment (6-mer frequency, TF over GST control)"
same,binding signal,ELF3,"1.2 fold enrichment (6-mer frequency, TF over GST control)"
same,binding signal,CRX,"1.37 fold enrichment (6-mer frequency, TF over GST control)"
same,binding signal,ETV1,"1.48 fold enrichment (6-mer frequency, TF over GST control)"
same,binding signal,ERF,"1.38 fold enrichment (6-mer frequency, TF over GST control)"
same,binding signal,ETV3L,"1.43 fold enrichment (6-mer frequency, TF over GST control)"
same,binding signal,ETS2,"1.62 fold enrichment (6-mer frequency, TF over GST control)"
same,binding signal,SPDEF,"1.65 fold enrichment (6-mer frequency, TF over GST control)"
same,binding signal,ETV7,"1.31 fold enrichment (6-mer frequency, TF over GST control)"
same,binding signal,ELF5,"1.56 fold enrichment (6-mer frequency, TF over GST control)"
same,binding signal,ETV3,"1.66 fold enrichment (6-mer frequency, TF over GST control)"
same,binding signal,ETV6,"1.48 fold enrichment (6-mer frequency, TF over GST control)"
